Assay [1] in a line: Human pregnane X receptor (PXR) small molecule agonists, qHTS cell viability counter screen (AID 1346977). Also: nearly all actives have a fitted effect of over 50% in size. An outline of the steps:
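Same-well viability read: CellTiter-Fluor added after 23 hr compound exposure, fluorescence measured 1 hr later. Cells were PXR-Luc HepG2 seeded at 2,000/well in 5% charcoal-stripped FBS medium, rested 5 hr before dosing at 37 C.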
(In general: Quantitative high-throughput screening tests each substance at several concentrations.)

The nature of assay [2]: Caspase-3/7 induction in HepG2 cells by small molecules, qHTS assay (AID 1346978). Also: nearly all actives have a fitted effect of over 15% in size. In a few lines: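 Caspase-3/7 induction was measured by Caspase-Glo 3/7 luminescence (30 min, room temperature) after a 17 hr compound exposure of wild-type HepG2 cells seeded at 2,000 per well and pre-incubated 5 hr.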
Assay [3] in a line: Caspase-3/7 induction in CHO-K1 cells by small molecules, qHTS cell viability counter screen (AID 1346979). Also: nearly all actives have a fitted effect of over 35% in size. An outline of the steps:
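Cytotoxicity counter screen: CellTiter-Fluor added to compound-treated wild-type CHO-K1 cells at 16 h (37C, 5% CO2), fluorescence measured 1 h later; same wells as caspase-3/7 measurement.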

A short description of assay [4]: Caspase-3/7 induction in CHO-K1 cells by small molecules, qHTS assay (AID 1346980). Also: nearly all actives have a fitted effect of over 15% in size. In a few lines: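 Luminescent Caspase-Glo 3/7 read (30min, room temperature) quantified apoptosis induction. Cells were wild-type CHO-K1, treated with compound for 17hr at 37 C and 5% CO2.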
The nature of assay [5]: Caspase-3/7 induction in HepG2 cells by small molecules, qHTS cell viability counter screen (AID 1346981). Also: series mostly up to about 92 µM; nearly all actives have a fitted effect of over 30% in size. An outline of the steps: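 Counter screen for cytotoxicity: HepG2 exposed 16 hr to compounds, then CellTiter-Fluor viability signal (fluorescence, 1 hr reagent incubation).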
The target of assay [6] is Nuclear receptor subfamily 1 group I member 2 (Homo sapiens) (UniProt O75469). As to the kind of experiment: Human pregnane X receptor (PXR) small molecule agonists, qHTS assay (AID 1346982). Also: nearly all actives have a fitted effect of over 35% in size. Also: potency is read from the fitted curve at half-maximal effect. An outline of the steps: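 Luminescence (ONE-Glo, 30 min RT) after 24 hr compound exposure of PXR-Luc HepG2 cells; cells rested 5 hr post-plating in 5% charcoal-stripped FBS medium.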

The target in assay [7] is Cytochrome P450 2D6 (Homo sapiens) (UniProt P10635). The assay is described as follows: Cytochrome P450 Family 2 Subfamily D Member 6 (CYP2D6) small molecule antagonists: luciferase reporter qHTS assay (AID 1671196). Also: nearly all actives have a fitted effect of over 50% in size. Also: potency is read from the fitted curve at half-maximal effect. As to activity change, negative = inhibition: series mostly up to about 120 µM. An outline of the steps: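 Inhibition of CYP2D6 was gauged by loss of luminescence, since light produced tracks the luciferin generated from a proluciferin substrate. A 10 min room-temperature preincubation preceded 1 h NADPH-supported turnover.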
Background: A reporter such as luciferase makes a cellular process visible.

The target in assay [8] is Cytochrome P450 2C19 (Homo sapiens) (UniProt P33261). The assay is described as follows: Cytochrome P450 Family 2 Subfamily C Member 19 (CYP2C19) small molecule antagonists: luciferase reporter qHTS assay (AID 1671197). Also: nearly all actives have a fitted effect of over 65% in size. Also: potency is read from the fitted curve at half-maximal effect. As to activity change, negative = inhibition: series mostly up to about 120 µM. In a few lines:
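Relative luminescence units recorded 20 min after the detection reagent stopped a 1 h, 37C CYP2C19 reaction on proluciferin substrate, which was started by NADPH regeneration following 10 min room-temperature compound preincubation; ketoconazole positive control.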

Assay [9] has as its target Cytochrome P450 2C9 (Homo sapiens) (UniProt P11712). As to the kind of experiment: Cytochrome P450 Family 2 Subfamily C Member 9 (CYP2C9) small molecule antagonists: luciferase reporter qHTS assay (AID 1671198). Also: nearly all actives have a fitted effect of over 50% in size. Also: potency is read from the fitted curve at half-maximal effect. As to activity change, negative = inhibition: series mostly up to about 120 µM. An outline of the steps:
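Enzyme-substrate mix preincubated with compound 10 min at room temperature; reaction started with NADPH regeneration solution, 1 h 37C. Luminescent luciferin product read after 20 min detection reagent.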

Assay [10] concerns the target Cytochrome P450 1A2 (Homo sapiens) (UniProt P05177). The assay is described as follows: Cytochrome P450 Family 1 Subfamily A Member 2 (CYP1A2) small molecule antagonists: luciferase reporter qHTS assay (AID 1671199). Also: nearly all actives have a fitted effect of over 50% in size. Also: potency is read from the fitted curve at half-maximal effect. As to activity change, negative = inhibition: series mostly up to about 120 µM. An outline of the steps: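 Signal from luciferin formed by CYP1A2 from a proluciferin substrate is read as luminescence, expressed in relative luminescence units. Compounds sit with enzyme 10 min, NADPH-driven reaction runs 1 h, all at room temperature.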

Assay [11] has as its target Voltage-gated inwardly rectifying potassium channel KCNH2 (Homo sapiens) (UniProt Q12809). As to the kind of experiment: Human Ether-a-go-go-Related Gene (hERG) channel small molecule antagonists: fluorescence cell-based qHTS assay (AID 1671200). In a few lines: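 Thallium flux as potassium surrogate: FluxOR II dye loaded 1 h at room temperature into hERG-expressing U2OS cells, then stimulus buffer added after 10 min. Kinetic 480 nm excitation/540 nm emission read, 2 min.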

The target in assay [12] is Cytochrome P450 3A4 (Homo sapiens) (UniProt P08684). As to the kind of experiment: Cytochrome P450 Family 3 Subfamily A Member 4 (CYP3A4) small molecule antagonists: luciferase reporter qHTS assay (AID 1671201). Also: nearly all actives have a fitted effect of over 50% in size. Also: potency is read from the fitted curve at half-maximal effect. As to activity change, negative = inhibition: series mostly up to about 120 µM. In a few lines:
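Recombinant human CYP3A4 converts a proluciferin substrate to luciferin over 1 h at room temperature after NADPH regeneration solution is added (compound preincubated 10 min); detection reagent stops reaction, luminescence read 20 min later as relative units.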

The target of assay [13] is Thyrotropin-releasing hormone receptor (Homo sapiens) (UniProt P34981). As to the kind of experiment: qHTS assay to identify small molecule agonists of the thyrotropin-releasing hormone receptor (TRHR) signaling pathway (AID 1346891; calls by dose curve; also: series mostly up to about 58 µM). An outline of the steps:
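Agonist-mode intracellular calcium readout: kinetic fluorescence over 3 min at 1 s intervals after compound addition to TRHR-HEK293 cells (18 h seeded, 2 h dye-loaded at 37 C). Fifteen concentrations, triplicates.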

Assay [14] has as its target Nuclear receptor subfamily 1 group I member 2 (Rattus norvegicus) (UniProt Q9R1A7). As to the kind of experiment: Rat pregnane X receptor (rPXR) activation by small molecules, qHTS assay (AID 1346983). Also: nearly all actives have a fitted effect of over 20% in size. Conditions: rPXR luciferase reporter cells, One-Glo luminescence, 24 h; stronger effect = higher value. An outline of the steps: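 Luminescent readout (One-Glo luciferase, 30 min room temperature) followed 24 hr compound treatment at 37 C of rPXR cells plated 2,000 per well and preincubated 5hr; qHTS format with compounds delivered in DMSO.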

Structures are written as SMILES. Unmarked numbers belong to inactive results. Records with an inconclusive call do not appear. Active and inactive are the calls of the source. Unless noted, calls follow the shape of the dose curve; as a rule, active = well fitted curve in the direction sought with a large enough effect in the repeat runs; inconclusive = weak or mixed curves; inactive = no such curve, though single readings can be large; an effect the other way counts as inactive or inconclusive.
% is scaled to controls: 0 for no effect and ±100 for the full control effect.

Nuclear receptor subfamily 1 group I member 2 (Homo sapiens), sequence (O75469 whole entry, looked up): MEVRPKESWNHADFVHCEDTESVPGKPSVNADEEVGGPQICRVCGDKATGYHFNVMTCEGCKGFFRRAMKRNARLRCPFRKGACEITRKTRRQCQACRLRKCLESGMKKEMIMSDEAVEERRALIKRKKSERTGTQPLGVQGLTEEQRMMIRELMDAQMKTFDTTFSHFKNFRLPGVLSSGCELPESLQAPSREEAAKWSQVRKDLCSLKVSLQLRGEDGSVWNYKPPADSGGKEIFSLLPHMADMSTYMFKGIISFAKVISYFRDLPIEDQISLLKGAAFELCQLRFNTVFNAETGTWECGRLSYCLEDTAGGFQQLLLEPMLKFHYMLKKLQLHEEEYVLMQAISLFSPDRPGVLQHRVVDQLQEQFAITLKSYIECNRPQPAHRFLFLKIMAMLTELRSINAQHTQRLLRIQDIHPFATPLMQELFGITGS
Thyrotropin-releasing hormone receptor (Homo sapiens), sequence (P34981 whole entry, looked up): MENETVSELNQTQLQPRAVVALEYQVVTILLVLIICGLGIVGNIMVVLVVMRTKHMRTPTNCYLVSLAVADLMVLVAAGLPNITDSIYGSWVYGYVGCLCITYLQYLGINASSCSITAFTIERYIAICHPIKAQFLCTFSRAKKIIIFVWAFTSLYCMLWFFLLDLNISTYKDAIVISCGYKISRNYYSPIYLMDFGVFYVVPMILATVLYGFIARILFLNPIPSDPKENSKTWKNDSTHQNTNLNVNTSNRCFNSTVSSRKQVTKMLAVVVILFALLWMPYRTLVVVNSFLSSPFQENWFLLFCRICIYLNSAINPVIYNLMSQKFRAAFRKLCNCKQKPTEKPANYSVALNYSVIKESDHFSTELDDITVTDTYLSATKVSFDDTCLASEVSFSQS
Cytochrome P450 2C9 (Homo sapiens), sequence (P11712 whole entry, looked up): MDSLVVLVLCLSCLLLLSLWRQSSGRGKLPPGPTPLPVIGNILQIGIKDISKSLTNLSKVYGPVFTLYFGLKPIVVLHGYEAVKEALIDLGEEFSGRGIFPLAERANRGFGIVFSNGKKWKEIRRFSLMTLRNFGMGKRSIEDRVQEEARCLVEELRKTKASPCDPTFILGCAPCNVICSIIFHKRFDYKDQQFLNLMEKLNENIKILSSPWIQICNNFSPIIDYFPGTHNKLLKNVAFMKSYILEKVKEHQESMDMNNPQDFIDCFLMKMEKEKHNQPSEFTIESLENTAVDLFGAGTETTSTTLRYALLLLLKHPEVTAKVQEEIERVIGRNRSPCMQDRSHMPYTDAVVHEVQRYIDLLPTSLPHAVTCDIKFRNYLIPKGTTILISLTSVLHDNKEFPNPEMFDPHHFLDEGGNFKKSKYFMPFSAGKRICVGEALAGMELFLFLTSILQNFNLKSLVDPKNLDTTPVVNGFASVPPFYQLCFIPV
Voltage-gated inwardly rectifying potassium channel KCNH2 (Homo sapiens), sequence (Q12809 whole entry, looked up): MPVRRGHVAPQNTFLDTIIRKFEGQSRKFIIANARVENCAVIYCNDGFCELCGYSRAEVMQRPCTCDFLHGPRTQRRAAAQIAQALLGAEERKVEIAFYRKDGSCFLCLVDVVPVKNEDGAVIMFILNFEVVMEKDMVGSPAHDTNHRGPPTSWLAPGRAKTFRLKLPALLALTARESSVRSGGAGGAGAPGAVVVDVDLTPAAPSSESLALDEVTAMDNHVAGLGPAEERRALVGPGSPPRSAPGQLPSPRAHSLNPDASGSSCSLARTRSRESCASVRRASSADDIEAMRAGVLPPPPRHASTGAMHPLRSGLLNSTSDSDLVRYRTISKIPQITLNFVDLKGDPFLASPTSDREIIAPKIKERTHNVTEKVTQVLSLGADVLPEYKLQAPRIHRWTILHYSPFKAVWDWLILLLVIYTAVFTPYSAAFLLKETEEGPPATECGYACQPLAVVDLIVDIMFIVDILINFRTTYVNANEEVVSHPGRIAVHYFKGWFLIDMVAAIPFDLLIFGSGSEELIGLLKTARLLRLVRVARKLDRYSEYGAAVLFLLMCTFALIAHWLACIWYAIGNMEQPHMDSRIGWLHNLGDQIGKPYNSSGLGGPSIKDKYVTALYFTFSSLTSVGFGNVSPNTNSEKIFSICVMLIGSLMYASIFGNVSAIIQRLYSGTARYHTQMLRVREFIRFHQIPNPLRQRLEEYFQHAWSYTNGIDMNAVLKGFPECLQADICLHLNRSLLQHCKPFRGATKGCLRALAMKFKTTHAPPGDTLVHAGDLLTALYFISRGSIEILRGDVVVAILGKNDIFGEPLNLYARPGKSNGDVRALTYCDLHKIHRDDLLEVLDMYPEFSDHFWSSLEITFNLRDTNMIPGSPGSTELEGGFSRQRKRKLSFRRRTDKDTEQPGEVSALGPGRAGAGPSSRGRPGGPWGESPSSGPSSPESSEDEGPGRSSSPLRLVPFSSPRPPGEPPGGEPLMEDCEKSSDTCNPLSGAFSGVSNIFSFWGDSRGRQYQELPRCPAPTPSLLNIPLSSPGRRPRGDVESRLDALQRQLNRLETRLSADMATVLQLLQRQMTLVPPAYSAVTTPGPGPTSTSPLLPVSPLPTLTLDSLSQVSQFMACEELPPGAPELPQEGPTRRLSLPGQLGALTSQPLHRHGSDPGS
Cytochrome P450 3A4 (Homo sapiens), sequence (P08684 whole entry, looked up): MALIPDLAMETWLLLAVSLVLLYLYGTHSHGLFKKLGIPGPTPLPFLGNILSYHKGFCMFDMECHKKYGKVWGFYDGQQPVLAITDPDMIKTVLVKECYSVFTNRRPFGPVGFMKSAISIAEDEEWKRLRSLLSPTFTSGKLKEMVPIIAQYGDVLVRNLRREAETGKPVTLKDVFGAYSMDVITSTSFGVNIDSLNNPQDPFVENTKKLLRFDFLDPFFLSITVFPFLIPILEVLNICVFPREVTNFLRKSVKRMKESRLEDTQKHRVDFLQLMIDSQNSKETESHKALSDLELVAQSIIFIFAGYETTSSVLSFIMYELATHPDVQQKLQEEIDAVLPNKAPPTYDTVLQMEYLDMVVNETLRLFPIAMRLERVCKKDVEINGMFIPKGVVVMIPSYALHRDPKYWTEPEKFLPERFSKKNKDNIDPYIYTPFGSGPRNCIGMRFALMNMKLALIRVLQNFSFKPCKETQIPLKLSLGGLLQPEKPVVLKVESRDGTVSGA
Cytochrome P450 2D6 (Homo sapiens), sequence (P10635 whole entry, looked up): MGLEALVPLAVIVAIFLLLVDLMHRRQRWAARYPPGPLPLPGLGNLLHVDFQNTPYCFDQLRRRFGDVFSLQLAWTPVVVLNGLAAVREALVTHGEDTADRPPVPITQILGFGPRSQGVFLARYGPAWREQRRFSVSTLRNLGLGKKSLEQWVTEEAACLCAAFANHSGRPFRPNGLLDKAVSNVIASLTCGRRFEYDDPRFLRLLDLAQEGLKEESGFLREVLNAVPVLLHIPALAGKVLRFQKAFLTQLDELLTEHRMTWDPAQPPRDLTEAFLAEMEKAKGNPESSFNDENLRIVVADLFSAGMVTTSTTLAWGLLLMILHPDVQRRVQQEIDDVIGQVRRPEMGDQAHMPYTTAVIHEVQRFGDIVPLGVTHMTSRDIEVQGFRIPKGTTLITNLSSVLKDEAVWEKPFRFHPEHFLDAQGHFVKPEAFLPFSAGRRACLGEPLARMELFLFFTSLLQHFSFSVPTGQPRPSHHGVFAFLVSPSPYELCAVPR
Cytochrome P450 2C19 (Homo sapiens), sequence (P33261 whole entry, looked up): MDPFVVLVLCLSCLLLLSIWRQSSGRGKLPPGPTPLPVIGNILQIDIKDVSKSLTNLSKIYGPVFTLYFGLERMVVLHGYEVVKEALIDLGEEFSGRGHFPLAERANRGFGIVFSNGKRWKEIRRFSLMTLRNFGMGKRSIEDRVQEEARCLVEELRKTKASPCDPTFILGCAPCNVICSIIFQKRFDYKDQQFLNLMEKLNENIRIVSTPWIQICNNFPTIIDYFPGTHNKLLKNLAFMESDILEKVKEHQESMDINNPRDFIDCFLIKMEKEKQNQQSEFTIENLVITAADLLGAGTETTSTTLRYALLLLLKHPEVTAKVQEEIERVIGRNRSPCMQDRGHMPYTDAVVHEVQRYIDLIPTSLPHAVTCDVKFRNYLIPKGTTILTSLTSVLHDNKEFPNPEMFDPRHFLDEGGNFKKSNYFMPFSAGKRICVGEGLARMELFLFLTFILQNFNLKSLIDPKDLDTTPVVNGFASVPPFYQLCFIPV
Cytochrome P450 1A2 (Homo sapiens), sequence (P05177 whole entry, looked up): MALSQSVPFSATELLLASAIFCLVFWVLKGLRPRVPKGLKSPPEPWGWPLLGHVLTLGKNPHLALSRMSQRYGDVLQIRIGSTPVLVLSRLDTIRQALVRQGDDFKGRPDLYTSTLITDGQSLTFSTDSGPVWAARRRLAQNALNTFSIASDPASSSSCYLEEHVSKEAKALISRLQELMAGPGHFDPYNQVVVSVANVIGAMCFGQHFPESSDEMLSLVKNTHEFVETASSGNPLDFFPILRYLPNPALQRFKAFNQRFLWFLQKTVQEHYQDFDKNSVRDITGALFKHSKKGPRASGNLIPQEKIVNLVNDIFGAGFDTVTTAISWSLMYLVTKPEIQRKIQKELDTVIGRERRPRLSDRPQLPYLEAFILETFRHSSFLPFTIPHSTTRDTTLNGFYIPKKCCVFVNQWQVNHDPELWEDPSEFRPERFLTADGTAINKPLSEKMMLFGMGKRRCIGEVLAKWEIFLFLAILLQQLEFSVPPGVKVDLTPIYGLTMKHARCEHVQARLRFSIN
Nuclear receptor subfamily 1 group I member 2 (Rattus norvegicus), sequence (Q9R1A7 whole entry, looked up): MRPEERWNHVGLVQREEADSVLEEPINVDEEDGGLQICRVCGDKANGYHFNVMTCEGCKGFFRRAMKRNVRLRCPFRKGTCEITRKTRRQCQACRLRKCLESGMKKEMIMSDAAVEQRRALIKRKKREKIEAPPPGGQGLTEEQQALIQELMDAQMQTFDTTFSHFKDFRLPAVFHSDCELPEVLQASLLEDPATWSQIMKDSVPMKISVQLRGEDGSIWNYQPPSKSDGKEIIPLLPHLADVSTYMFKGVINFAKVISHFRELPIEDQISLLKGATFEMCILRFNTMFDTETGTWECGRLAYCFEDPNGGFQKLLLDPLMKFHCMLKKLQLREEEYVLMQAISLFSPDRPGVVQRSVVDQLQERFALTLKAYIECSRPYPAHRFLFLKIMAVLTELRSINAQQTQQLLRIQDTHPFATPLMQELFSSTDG

For the molecule `C[Si](C)=O`, the activity change, negative = cytotoxicity in [1] is 7.41% [at 8.39 µM]; in assay [3], 1.4% [at 8.39 µM]; in assay [5] it was 6.01% [at 8.39 µM]. Further, the caspase activation in [2] was 0.773% [at 8.39 µM]. Besides, in assay [4], the caspase-3/7 activation was 0.203% [at 8.39 µM]. Moreover, the activation in assay [6] is 16.2% [at 8.39 µM]. Also, the activity change, negative = inhibition in [7] is -1.51% [at 10.5 µM]; in assay [8] it was -11.8% [at 10.5 µM]; in assay [9], -9.3% [at 10.5 µM]; in assay [10], -21% [at 10.5 µM]; in [11], 1.17% [at 6.97 µM]; in assay [12], -1.04% [at 10.5 µM].
Consider `CCNC(=O)C1CC(C)CCC1C(C)C` (configuration not stated), for which the molecule was classed as inactive in assay [13] and in assay [4]. The Potency entry in [1], in [3], in assay [7], in assay [10] and in [11] was “inactive” in each case. Further, the Potency in [8] and in [12] was 17.8 µM (active) each time.
For `CCC(C=O)CC`, the molecule was classed as inactive in assay [13] and in assay [4]. Moreover, the Potency result in assay [1], in assay [3], in [6], in assay [7], in assay [8] and in [9] was “inactive” in each case. Besides, the Potency result in assay [11] and in assay [12] was “inactive” throughout.
Take `CCCCCCN`: the result in assay [13] and in [4] was inactive. Also, the Potency result in [1], in assay [3], in [5], in assay [6], in [8] and in assay [9] was “inactive” in each case. Moreover, the Potency entry in assay [10], in assay [11] and in assay [12] was “inactive” throughout.
On to `COc1cc2c(cc1OC)[C@@H]1CC(=O)[C@@H](CC(C)C)CN1CC2`, for which the molecule was called inactive in assay [13] and in [4]. The Potency entry in [1], in assay [3], in [5] and in assay [11] was “inactive” each time. Also, the Potency was 12.3 µM (active) in [7], 7.76 µM (active) in [8] and 11 µM (active) in [9].
In the case of `COc1ccc(OC)c(Cl)c1`, the call in assay [13] and in assay [4] was inactive. In addition, the Potency result in [1], in assay [3], in assay [5], in assay [6], in [8] and in assay [11] was “inactive” each time. Further, the Potency entry in assay [12] was “inactive”.
With `O=C(OCC(O)CO)c1ccccc1Nc1ccnc2c(C(F)(F)F)cccc12` (configuration not stated), the outcome in assay [13] and in assay [4] was inactive. Moreover, the Potency entry in assay [1], in assay [5] and in [11] was “inactive” throughout. In addition, the Potency is 26.6 µM (active) in assay [6]; 30.9 µM (active) in assay [7]; 0.347 µM (active) in assay [8]; 9.77 µM (active) in assay [9]; 2.88 µM (active) in assay [10].
For `COc1ccc2c(c1)C(=O)N(CCc1ccc(S(=O)(=O)NC(=O)NC3CCCCC3)cc1)C(=O)C2(C)C`, the outcome in assay [13] and in assay [4] was inactive. Further, the Potency result in assay [1], in [3], in assay [5], in [7], in assay [8] and in assay [10] was “inactive” in each case. The Potency result in assay [11] was “inactive”. Further, in assay [14], the max activation is -1.03%. Besides, the Potency in assay [9] was 13.8 µM (active).
In the case of `COc1ccc2nc(SCc3ncc(C)c(OC)c3C)[nH]c2c1`, the Potency entry in assay [1], in assay [2], in assay [3], in assay [5] and in [11] was “inactive” in each case. The molecule was called inactive in assay [4]. The Potency was 23.7 µM (active) in [6]; 27.5 µM (active) in [7]; 2.19 µM (active) in assay [8]; 13.8 µM (active) in assay [9]; 15.5 µM (active) in assay [10].
